# High-throughput results from PubChem.
# Only some compounds are listed: those with a hit (about 2.4% of all), similar ones and a draw of the others.
# Pol beta inh: blocks human DNA polymerase beta activity; actives 1.3% (n = 340,000); AID 485314; Pol beta primer extension/strand displacement, fluorescence kinetic; Potency, µM (top dose mostly 114 µM), for the others: at the highest dose activity change, negative = inhibition, usual class: inhibitors; P06746; further: on the % scale 0 is the no-effect control and ±100 the full control effect
#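 Values derive from four-parameter Hill fits of normalized kinetic data: reads at 0 and 10 min following addition of 50 nM substrate to 10 nM Pol beta preincubated 15 min with compound.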
# POLK inh: inhibitors of human DNA polymerase kappa | purified Pol kappa, fluorescent DNA synthesis assay, 10 min | Potency, µM (series often up to 107 µM), for inactives: top-dose activity, negative = inhibition, actives largely listed as inhibitors | actives 0.53% (n = 400,000) | AID 588579; further: on the % scale 0 is the no-effect control and ±100 the full control effect
#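 10 nM Pol kappa preincubated 15 min at room temperature with compounds, then reaction started with substrate at 50 nM final. Fluorescence read kinetically at 0 and 10 min; buffer-only wells served as negative control.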
# GCN5L2 inh: GCN5L2 (KAT2A) acetyltransferase inhibition; GCN5L2 HAT assay, ThioGlo1 CoA-SH fluorescence; Potency, µM (doses to about 58.9 µM), inactives show at the highest dose activity change, negative = inhibition, hits mostly inhibitors; actives 0.21% (n = 390,000); AID 504327; further: on the % scale 0 is the no-effect control and ±100 the full control effect
#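 GCN5L2 (20nM final) in 50mM HEPES, 0.1mM EDTA pH 7.5, 0.01% Tween-20 was preincubated 15 min at room temperature with compound, then given ThioGlo1 (50uM), H3(1-25) peptide (75uM) and acetyl-CoA (70uM); CoA-thiol fluorescence (Ex340/Em540) was read at 0 and 20 min.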
# Pol eta inh: blocks human DNA polymerase eta activity | recombinant Pol eta, fluorescent DNA replication assay | Potency, µM (doses to about 114 µM), for inactives: at the highest dose activity change, negative = inhibition, hits mostly inhibitors | actives 1.2% (n = 390,000) | AID 588591; further: on the % scale 0 is the no-effect control and ±100 the full control effect
#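 Pol eta (10 nM) was preincubated with compounds for 15 min at room temperature, after which fluorescent replication substrate (50 nM final) was added to start the reaction. Fluorescence was read kinetically at 0 and 10 min.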
# POLI inh: blocks human DNA polymerase iota activity; Potency, µM (highest dose often 115 µM), for the others: at the highest dose activity, negative = inhibition, actives largely listed as inhibitors; Pol iota fluorescent replication assay, 10 min; actives 1% (n = 390,000)
# Target sequence (Q9UNA4 whole entry, looked up): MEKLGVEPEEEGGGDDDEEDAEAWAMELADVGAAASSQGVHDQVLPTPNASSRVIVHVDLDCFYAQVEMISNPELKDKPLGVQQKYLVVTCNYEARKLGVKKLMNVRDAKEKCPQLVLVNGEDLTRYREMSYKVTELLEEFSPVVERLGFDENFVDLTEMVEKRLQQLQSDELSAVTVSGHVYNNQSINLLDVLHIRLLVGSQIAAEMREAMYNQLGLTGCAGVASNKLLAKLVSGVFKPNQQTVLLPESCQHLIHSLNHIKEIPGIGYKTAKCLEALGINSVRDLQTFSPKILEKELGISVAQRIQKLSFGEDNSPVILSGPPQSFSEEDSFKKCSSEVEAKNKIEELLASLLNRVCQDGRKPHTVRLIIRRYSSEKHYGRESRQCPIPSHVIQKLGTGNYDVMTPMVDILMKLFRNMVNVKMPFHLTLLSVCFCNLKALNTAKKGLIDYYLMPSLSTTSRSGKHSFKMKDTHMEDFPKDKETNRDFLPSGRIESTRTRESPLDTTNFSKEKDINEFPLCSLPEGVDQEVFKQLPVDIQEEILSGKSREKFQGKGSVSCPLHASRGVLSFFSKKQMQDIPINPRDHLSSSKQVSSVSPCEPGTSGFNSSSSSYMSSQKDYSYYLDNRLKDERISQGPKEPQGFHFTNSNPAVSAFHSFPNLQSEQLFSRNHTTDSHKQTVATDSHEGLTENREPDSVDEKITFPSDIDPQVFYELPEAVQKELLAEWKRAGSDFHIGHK
#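 Pol iota at 10 nM preincubated 15 min with compounds at room temperature; reaction started with fluorescent substrate, 50 nM final. Fluorescence read kinetically at 0 and 10 min; buffer-only wells as negative control.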
# GLS inh: glutaminase GLS (human) inhibition; GLS enzymatic activity, qHTS titration; Potency, µM (doses to about 45.5 µM), for the others: at the top dose activity change, negative = inhibition, usual class: inhibitors; actives 0.21% (n = 410,000); AID 624170; further: on the % scale 0 is the no-effect control and ±100 the full control effect
#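 Coupled fluorescence readout: glutamate oxidase/HRP/Amplex Red detect glutamate formed by hKGA from L-glutamine (1 mM solution added). Buffer 45 mM KH2PO4 pH 8.2, 0.02% Tween-20; reads at t0 and 30 min RT.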
# Numbers without * were called inactive; ? = inconclusive; nt = not tested or not shown; [ ] = another dose, or the depositor's remark. The call rests on the fitted dose curve; in most records, active means well fitted inhibition curve with a large enough effect; inconclusive means small, poorly fitted or top-dose-only effect, or another doubt; inactive means no such curve, though single readings can be large or run the other way. Potency means the concentration at half of the fitted maximal effect.
SMILES,Pol beta inh,POLK inh,GCN5L2 inh,Pol eta inh,POLI inh,GLS inh
CC(C)=C1C(=O)NN(c2ccc(F)c(Cl)c2)C1=O,?,25.1µM*,-0.5%,-7.5%,?,0.7%
O=C(NCc1ccco1)c1cc(-c2ccco2)on1,16.5%,-14.7%,1.8%,2.7%,89.1µM*,-3.7%
O=C(NCc1cccc(F)c1)c1ccc(-n2cnc3cccnc32)cc1,-12.6%,-17.7%,?,-2.4%,-18.3%,3.5%
O=C1ON=C(c2ccccc2)/C1=C/c1ccco1,25.1µM*,28.2µM*,-6.3%,?,22.4µM*,?
CCc1nc(Nc2ccccc2O)c2oc3ccccc3c2n1,-2.4%,6.7%,12.3%,-15.2%,13.4%,-2.2%
Cc1ccc(-n2[nH]c(C)c(C=Nc3ccc(S(=O)(=O)Nc4nccs4)cc3)c2=O)cc1,4.3%,nt,-14.3%,nt,nt,nt
CC(=O)Nc1ccc2c(c1)OCCO2,11.0%,-6.2%,-9.5%,-16.8%,15.7%,0.2%
COc1ccc(S(=O)(=O)N2CCc3ccccc32)cc1C(=O)Nc1ccc(C(N)=O)cc1,nt,-10.0%,-10.6%,-12.2%,89.1µM*,-5.8%
C[N+]1(CC(=O)c2ccc(Br)cc2)CCOCC1,nt,7.4%,nt,nt,22.7%,nt
O=C(Cn1cncn1)NCc1cccc2ccccc12,25.6%,2.6%,3.55µM*,-5.5%,49.5%,3.7%
COc1cc(O)cc(OC)c1OC,nt,-2.8%[60.1 µM],-12.9%,nt,nt,nt
CC1=NN(c2ccc(C)cc2C)C(=O)C1C(c1ccccc1O)C1C(=O)N(c2ccc(C)cc2C)N=C1C (stereo unspecified),39.2%,-10.8%,-6.1%,-9.4%,0.891µM*,17.0%
O=C(O)CCCCCN1C(=O)/C(=C\c2ccc(-c3ccc(Cl)cc3)o2)SC1=S,?,79.4µM*,-7.5%,?,35.5µM*,?
Cc1ccc(S(=O)(=O)c2c(C)cc(C)nc2Cl)c(C)c1,10.8%,2.5%,-2.2%,-10.8%,-6.4%,12.6µM*
Cc1ccccc1C(=O)N1CC/C(=N/OS(=O)(=O)O)c2ccc(Cl)cc21,nt,nt,nt,nt,nt,6.4%
COc1ccc(C(CC(=O)c2ccccc2)C2CCCCC2=O)cc1 (stereo unspecified),-1.5%,-0.5%,-6.5%,-9.0%,33.1%,1.3%
NS(=O)(=O)c1ccc(-c2ccc(/C=C3\SC(=S)N(C4CCS(=O)(=O)C4)C3=O)o2)cc1 (stereo unspecified),7.1%,-7.2%,-17.8%,-4.5%,3.8%,-3.3%
Cc1nc(-c2ccc(C(=O)O)cc2)cs1,79.4µM*,-8.9%,1.2%,-8.8%,-0.7%,-1.2%
CC1=NN(c2ccc(C)c(C)c2)C(=O)C1C(c1cccc(O)c1)C1C(=O)N(c2ccc(C)c(C)c2)N=C1C (stereo unspecified),-5.8%,-3.6%,-14.3%,-12.7%,?,9.5%
CC(C)(C)c1nnc(N/N=C/c2cc(Br)ccc2O)n(N)c1=O,-14.4%,-8.6%,-3.8%,-16.2%,9.5%,27.2%
Cc1nc2c(C(=O)NCCc3ccc(Cl)cc3)c[nH]n2c(=O)c1Cc1ccc(Cl)cc1,22.4µM*,?,?,89.1µM*,79.4µM*,11.2%
CSCCOC(=O)c1[nH]c2c(c1C)C(=O)CC(c1ccco1)C2 (stereo unspecified),7.94µM*,31.6µM*,-23.8%,17.8µM*,?,-19.2%
N#Cc1nc(-c2ccc(OCc3ccccc3Cl)cc2)oc1N1CCC(C(N)=O)CC1,nt,-10.4%,nt,nt,31.5%,nt
C/C=C\C=C/C(=O)Nc1cccc(C2=NOC3(C2)C[C@@H](C(N)=O)N(C(=O)c2ccccc2)C3)c1 (stereo partly specified),-0.2%,nt,-1.5%,nt,nt,nt
Cc1ccc(-c2nnn(CC(=O)Nc3ccc4nn(-c5ccccc5)nc4c3)n2)o1,22.4µM*,-16.1%,0.1%,14.8%,10.9%,-0.1%
SMILES,Pol beta inh,POLK inh,GCN5L2 inh,Pol eta inh,POLI inh,GLS inh
O=c1c2cc([N+](=O)[O-])ccc2sn1-c1ccccc1,nt,nt,nt,-6.7%,nt,10µM*
O=C(O)c1cc(N/N=C/c2c(O)ccc3ccccc23)ccc1Cl,79.4µM*,?,-14.0%,?,?,?
CC(C)(C)n1ncc2c(=O)n(Cc3ccccc3SC(F)(F)F)cnc21,nt,3.6%,nt,nt,9.0%,nt
CC(NC(=O)COC(=O)/C=C/c1ccc([N+](=O)[O-])cc1)c1ccccc1 (stereo unspecified),29.2%,?,-3.3%,-34.6%,89.1µM*,0.2%
Cc1ccc(C(=O)OC2=C(C(=O)c3ccccc3)N(C)S(=O)(=O)c3ccccc32)cc1,?,-10.9%,-1.8%,-18.9%,89.1µM*,7.8%
COc1ccc(S(=O)(=O)Nc2ccc(S(=O)(=O)Nc3ccc(F)cc3)cc2)cc1C,7.0%,-2.8%,-11.2%,-13.7%,?,29.3%
O=C(N/N=C/c1cc(O)ccc1Br)c1cccnc1,-11.0%,-17.0%,-10.1%,-0.9%,-1.1%,16.1%
CCN(CC)c1ccc(N=Cc2ccc([N+](=O)[O-])o2)cc1,?,?,1.1%,?,15.8µM*,32.0%
C=CCOC(=O)C1=C[C@@H](c2ccc(Br)cc2)C[C@@H](OCc2ccc(CO)cc2)O1,-10.2%,-31.6%,-2.6%,-9.5%,-14.1%,-0.2%
COc1ccc(C2CC(c3ccccc3)Oc3c(C)ccc(C)c32)cc1 (stereo unspecified),nt,-16.4%,nt,nt,12.4%,nt
COc1ccc(C2=NC(c3ccc(Cl)cc3)C(c3ccc(Cl)cc3)N2C(=O)N2CCNC(=O)C2)c(OC(C)C)c1 (stereo unspecified),nt,-10.2%[12 µM],-20.6%,nt,nt,nt
O=C1C[C@@H](c2ccc(O)cc2)Oc2cc(O[C@@H]3O[C@H](CO)[C@@H](O)[C@H](O)[C@H]3O)cc(O)c21,nt,-12.0%[12 µM],0.0%,nt,nt,nt
COc1ccc(C(=O)OCC(=O)NCc2ccco2)cc1OC,10µM*,79.4µM*,-18.8%,11.2µM*,20µM*,-14.9%
O=C1NN(c2ccc(F)c(Cl)c2)C(=O)/C1=C\c1cccc(OC(=O)c2cccs2)c1,?,?,-22.9%,20µM*,?,-23.3%
COc1cc(/C=C2\C(=O)N(c3ccc(NC(C)=O)cc3)N=C2c2ccccc2)ccc1O,49.2%,-10.4%,7.2%,10.2%,?,26.5%
COc1cc(/C=N/NC(=O)c2cc(-c3ccco3)nc3ccccc23)cc(OC)c1O,50.1µM*,?,-13.2%,?,44.7µM*,9.7%
Oc1c(C(c2ccccc2)N2CCN(c3cccc(Cl)c3)CC2)sc2nc(-c3ccco3)nn12 (stereo unspecified),2.2%,-8.0%[60.1 µM],-8.5%,-8.8%,-24.2%,2.2%
Cc1cc(C)c2c(N)c3ccccc3nc2n1,25.1µM*,-30.8%,-0.7%,-14.7%,14.1µM*,-8.0%
CCN(CC)c1ccc(N2C(=O)/C(=C/c3cccs3)SC2=S)cc1,103.5%,-3.1%,-9.0%,0.0%,10.2%,13.8%
O=c1cc(CN2CCN(c3ccccc3O)CC2)nc2sccn12,?,-12.4%,-3.1%,20µM*,44.7µM*,-1.3%
O=C(O)c1ccc2[nH]c3c(c2c1)CSCC3,?,?,-5.6%,8.91µM*,-18.0%,-29.7%
Cc1cccn2c(=O)c3cc(C(=O)NCCc4ccc(S(N)(=O)=O)cc4)n(C)c3nc12,?,-31.3%,-3.2%,79.4µM*,-27.1%,-21.9%
